Sampled rows, rich in hits. Any-hit rate of the full collection: about 7.6%.
KB-3-1 tox: qHTS assay for MDR1-selective chemotherapeutics: Primary screen using the parental adenocarcinoma cell KB-3-1; Potency, µM (series often up to 46.1 µM), most hits filed as cytotoxic; hit rate 1.4% among 400,000; KB-3-1 viability, CellTiter-Glo ATP luminescence, 72 h; note: potency is the fitted concentration of half-maximal effect; % is set by controls: 0 for no effect and ±100 for the full control effect; nearly all actives have a fitted effect of over 60% in size
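Cytotoxicity in the drug-sensitive parental line KB-3-1 was scored as loss of CellTiter-Glo luminescence following 72 h incubation with compound. Values come from curve fitting of normalized concentration-response data.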
KCNH2 3.1 block: qHTS for Inhibitors of KCHN2 3.1: Mutant qHTS; U2OS KCNH2 3.1, thallium flux FluxOr; active compounds read low; hit rate 0.95% among 340,000; activity change, % (tested at about 1.8 µM); Potassium voltage-gated channel subfamily H member 2, brain isoform KCNH2 3.1 (human); AID 720553, 2013;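 active = maximum activity change below -70%; inconclusive = maximum activity change from -70% to -50%; inactive = maximum activity change above -50%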;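 note: thallium influx rate constant from kinetic fluorescence after stimulation buffer; % is set by controls: 0 for no effect and ±100 for the full control effect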
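Thallium flux read-out: FluxOr dye with Red40 quencher in HBSS/HEPES, 45 min at RT. Rate constants from kinetic reads were normalized to positive and negative DMSO controls. Cells: U2OS virally expressing the 3.1 isoform.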
hERG WT inh: qHTS for Inhibitors of KCHN2 3.1: Wildtype qHTS; Voltage-gated inwardly rectifying potassium channel KCNH2 (Homo sapiens), Q12809; U2OS, BacMam KCNH2, thallium flux FluxOr; active compounds read low; activity change, % at 1.84 µM; hit rate 0.37% among 340,000; AID 720551, 2013;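 active = maximum activity change below -70%; inconclusive = maximum activity change between -70% and -50%; inactive = maximum activity change above -50%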; note: % is set by controls: 0 for no effect and ±100 for the full control effect
Target sequence (Q12809 whole entry, looked up): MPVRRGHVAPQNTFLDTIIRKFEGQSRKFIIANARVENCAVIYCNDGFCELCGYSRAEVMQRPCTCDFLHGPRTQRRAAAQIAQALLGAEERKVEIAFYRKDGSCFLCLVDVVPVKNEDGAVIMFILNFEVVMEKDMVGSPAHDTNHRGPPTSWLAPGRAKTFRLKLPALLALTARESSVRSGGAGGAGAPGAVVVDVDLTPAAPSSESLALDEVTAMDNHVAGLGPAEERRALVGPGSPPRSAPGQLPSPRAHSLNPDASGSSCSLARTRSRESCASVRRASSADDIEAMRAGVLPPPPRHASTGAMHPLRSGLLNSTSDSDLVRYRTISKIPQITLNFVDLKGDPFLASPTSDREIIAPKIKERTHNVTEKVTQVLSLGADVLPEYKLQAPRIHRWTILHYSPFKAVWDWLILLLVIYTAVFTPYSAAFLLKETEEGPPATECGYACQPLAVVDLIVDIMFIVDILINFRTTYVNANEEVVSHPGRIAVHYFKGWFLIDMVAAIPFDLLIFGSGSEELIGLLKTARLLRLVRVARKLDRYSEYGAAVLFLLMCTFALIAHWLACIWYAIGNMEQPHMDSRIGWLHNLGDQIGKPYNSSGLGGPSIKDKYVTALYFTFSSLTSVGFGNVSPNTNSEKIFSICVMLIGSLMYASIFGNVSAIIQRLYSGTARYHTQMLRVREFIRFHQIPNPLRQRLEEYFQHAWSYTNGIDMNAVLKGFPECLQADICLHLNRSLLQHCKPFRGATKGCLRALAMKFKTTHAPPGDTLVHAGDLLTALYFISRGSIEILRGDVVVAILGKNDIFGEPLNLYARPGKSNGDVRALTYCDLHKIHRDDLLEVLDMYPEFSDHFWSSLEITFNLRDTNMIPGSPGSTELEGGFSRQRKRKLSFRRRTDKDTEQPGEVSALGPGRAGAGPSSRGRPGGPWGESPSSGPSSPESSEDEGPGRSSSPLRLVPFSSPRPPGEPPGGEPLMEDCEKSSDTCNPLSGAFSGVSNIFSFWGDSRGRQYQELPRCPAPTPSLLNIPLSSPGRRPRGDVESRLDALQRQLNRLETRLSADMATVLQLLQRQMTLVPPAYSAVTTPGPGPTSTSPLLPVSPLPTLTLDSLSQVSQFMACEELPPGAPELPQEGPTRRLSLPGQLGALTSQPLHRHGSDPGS
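U2OS cells were transduced with wild-type KCNH2 virus (2.03 x 10^8 / mL) for 4 h at room temperature, then cultured overnight at 37 C. Thallium flux was read with FluxOr dye. Rate constants were normalized to DMSO controls.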
KB-V1 cytotox: qHTS assay for MDR1-selective chemotherapeutics: Primary screen using the drug-selected MDR subline cells KB-V1; KB-V1 MDR cells viability, CellTiter-Glo, 72 h; Potency, µM (titrated, usually from 46.1 µM), usual class: cytotoxic; hit rate 3.4% among 400,000; AID 1347076, 2019; note: potency is the fitted concentration of half-maximal effect; % is set by controls: 0 for no effect and ±100 for the full control effect; nearly all actives have a fitted effect of over 60% in size
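Potencies derive from concentration-effect curves fitted to normalized luminescence (CellTiter-Glo) of KB-V1 cells treated for 72 h at 37 degrees C in phenol-red-free DMEM containing 10% FBS.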
SW480 rerep: A quantitative high throughput screen for small molecules that induce DNA re-replication in SW480 colon adenocarcinoma cells; Potency, µM (series often up to 46.1 µM), without a hit: at the highest dose re-replication activation, actives largely listed as activators; AID 624297, 2012; hit rate 1.8% among 340,000; SW480 DNA re-replication, Hoechst DNA content imaging, 48 h; note: potency is the fitted concentration of half-maximal effect; % of control where 0% means no effect; nearly all actives have a fitted effect of over 55% in size
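Compounds, transferred as 23 nL by pin tool, were incubated with cells for 48 hr; DNA content per nucleus was then quantified by Hoechst staining and fluorescence plate imaging.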
MCF10A rereplic: A quantitative high throughput screen for small molecules that induce DNA re-replication in MCF 10a normal breast cells; MCF 10A DNA re-replication, Hoechst nuclear intensity, 48 h; Potency, µM (series often up to 46.1 µM), for inactives: top-dose activity, positive = re-replication, actives largely listed as activators; hit rate 2.9% among 350,000; AID 624296, 2012; note: potency is the fitted concentration of half-maximal effect; % of control where 0% means no effect; nearly all actives have a fitted effect of over 50% in size
Active calls of the source: *; i = inactive; ? = inconclusive; · = not tested or not shown; [ ] = remark or other dose. Unless noted, calls come from the whole dose curve; as a rule, active = well fitted curve in the direction sought with a large enough effect; inconclusive = small, poorly fitted or top-dose-only effect, or another doubt; inactive = no such curve, though single readings can be large; an effect the other way counts as inactive or inconclusive.

SMILES | KB-3-1 tox | KCNH2 3.1 block | hERG WT inh | KB-V1 cytotox | SW480 rerep | MCF10A rereplic
O=[N+]([O-])c1cccc(-c2ccc(C(=S)N3CCN(c4ccc(F)cc4)CC3)o2)c1 | i | -8 | -1 | i | 2% | 3%
Cc1cccc(NC(=O)c2cc([N+](=O)[O-])ccc2NC2CCCCC2)c1 | i | -28 | -5 | 13µM* | 65% | -4%
CCOc1ccc(C(=O)Nc2cc(S(=O)(=O)Nc3ccccc3Cl)ccc2N2CCOCC2)cc1 | i | ? | -1 | 6.5µM* | 13% | 4%
Cc1nn(C(C)(C)C)c(OC(=O)C2CCCC2)c1S(=O)(=O)c1ccccc1 | 21µM* | -1 | 3 | ? | -3% | ?
O=C(Nc1ncc(Cc2ccc(SC(F)F)cc2)s1)c1ccccc1 | 1.5µM* | 4 | 6 | 2.1µM* | 6.5µM* | ?
CCN(CC)c1ccc(/C=C/c2nccc3ccccc23)cc1 | i | · | · | i | · | ·
CC(=O)c1ccc(NC(=O)CCc2c(C)nc3cc(-c4ccc(Cl)cc4)nn3c2C)cc1 | i | · | · | i | · | ·
CCN1C(=O)[C@H]2[C@@H](c3ccc(-c4ccc5c(c4)OCO5)cc3)N3CCC[C@@]3(C(=O)OC)[C@H]2C1=O | i | 2 | 9 | ? | 1% | ?
CCCc1c(-c2ccccc2)ncn1Cc1ccccc1OC | ? | · | · | 18µM* | · | ·
C(=C\c1ccnc2ccccc12)/c1cc2c3c(c1)CCCN3CCC2 | i | · | · | i | · | ·
CC(C)C[C@H]1CNC(=S)N1CC1CCCN1C[C@H](Cc1ccccc1)N1C[C@H](Cc2ccc(O)cc2)N(CC2CCCCC2)C1=S (stereo partly specified) | ? | 9 | 0 | ? | 4.6µM* | -41%
COc1ccc(-c2cc(C(F)F)n3ncc(C(=O)N4CCSCC4)c3n2)cc1 | i | 13 | 2 | i | 5.2µM* | ?
Cc1cc(=O)n2[nH]c(-c3ccccc3)cc2n1 | i | -8 | -10 | i | -2% | 0%
CCc1nnc2c(N(C)S(=O)(=O)c3ccc(C)cc3)nc3ccccc3n12 | i | 3 | 7 | i | 6% | 4%
CCC(=O)N1CCc2cc(Br)cc(S(=O)(=O)CCC(=O)NCCc3ccccc3Cl)c21 | i | · | · | i | · | ·
Nn1c(SCC(=O)Nc2cccc(F)c2)nnc1C1CCCCC1 | i | -15 | -2 | i | -3% | 0%
CCCC(=O)NC(c1ccccc1)c1ccc2cccnc2c1O (stereo unspecified) | ? | -4 | -262* | ? | ? | ?
O=C(NCc1ccco1)C1CCCN(S(=O)(=O)c2ccc(Br)cc2)C1 (stereo unspecified) | i | 21 | -2 | i | 0% | -6%
CC(C)(C)C(=O)Nc1ccc(Sc2ccc([N+](=O)[O-])cc2)cc1 | i | -2 | -1 | 21µM* | 23% | ?
Cn1nc(-c2ccccn2)nc2c(=O)n(C)c(=O)nc1-2 | ? | 1 | 0 | i | 0.82µM* | 2.9µM*
O=C(N/N=C/c1cn(-c2ccccc2)nc1-c1cccnc1)c1ccc(F)cc1 | i | -26 | 32 | i | 3% | 3.3µM*
Cc1ccc(S(=O)(=O)N2CCOCC2)cc1NC(=O)c1cc([N+](=O)[O-])ccc1N1CCOCC1 | i | 1 | 7 | i | -5% | 5%
COc1cc(/C=C(/C(=O)O)c2ccc(-c3ccccc3)cc2)cc(OC)c1OC | ? | -17 | 5 | ? | 21µM* | 15µM*
O=C(NNC(=O)c1cc(Cl)ccc1O)c1cccs1 | i | 3 | -3 | i | 21µM* | -3%
CCN(CC)c1ncnc2c1ncn2Cc1c(Cl)cccc1Cl | i | 10 | 1 | ? | ? | ?
SMILES | KB-3-1 tox | KCNH2 3.1 block | hERG WT inh | KB-V1 cytotox | SW480 rerep | MCF10A rereplic
COc1ccc([C@H]2C[C@@H](n3cc(-c4ccc(F)cc4)nn3)[C@H](O)CN2CC2CCCCC2)cc1 | ? | -6 | 3 | 21µM* | · | ·
Cc1ccc(Cl)c2sc(NC(=O)CS(=O)(=O)c3ccc(Cl)cc3)nc12 | i | · | · | i | · | ·
CC(C(=O)N1CCc2ccccc21)N(C)CC(=O)Nc1ccccc1Cl (stereo unspecified) | i | 8 | 14 | i | -19% | 13%
CCC(C)n1c(=N)c(C(=O)NC2CCCCC2)cc2c(=O)n3cc(C)ccc3nc21 (stereo unspecified) | i | · | · | ? | · | ·
Cc1cccc(C)c1OCC(O)CN1CCC(CN2C(=O)c3cccc4cccc(c34)C2=O)CC1 (stereo unspecified) | 21µM* | -22 | 6 | ? | ? | ?
CC1CCc2nc3ccccc3c(C(=O)OCC(=O)N3CCc4ccccc43)c2C1 (stereo unspecified) | ? | 8 | -1 | 2.1µM* | -2% | 3%
COc1ccc(-c2cc3ccccc3oc2=O)cc1NC(=O)c1ccc(Br)o1 | i | -15 | -2 | i | 26% | 25%
Cc1onc(-c2ccccc2Cl)c1C(=O)N1CCN(c2cccc(Cl)c2)CC1 | 2.3µM* | 12 | 1 | 1.3µM* | 7.3µM* | ?
CC(C)C[C@H]1CNC(=S)N1CC1CCCN1C[C@H](Cc1ccc(O)cc1)N1C[C@H](Cc2ccccc2)N(CC2CCCCCC2)C1=S (stereo partly specified) | i | -4 | 3 | ? | ? | -12%
CCCCn1c(N)c(N(CC(C)C)C(=O)c2cccc(S(=O)(=O)N3CCN(C)CC3)c2)c(=O)[nH]c1=O | i | 14 | 9 | i | 11% | -1%
COc1ccc(/C=C\C(=O)c2c(O)ccc3c(C)cc(=O)oc23)cc1 | 23µM* | 1 | -8 | ? | 20% | ?
Cn1nc(-c2ccccc2)c(C(=O)Nc2ccc(C(F)(F)F)cc2)c1Cl | i | -73* | -5 | i | -5% | -5%
CN1CCc2nc3ccccc3c(C(=O)OCC(=O)N(CCC#N)c3ccccc3)c2C1 | i | 23 | 4 | ? | -1% | 3%
O=C(CSc1nc(Cc2ccccc2)nc2ccccc12)Nc1nc2c(s1)CCCC2 | i | -5 | -15 | ? | 21µM* | 23µM*
Cc1cc(C)c(C)c(S(=O)(=O)N2CCN(C(=O)C3CSC4(C)CCC(=O)N34)CC2)c1C (stereo unspecified) | i | 4 | -2 | ? | -4% | 4%
CCOc1ccc(NC(=O)c2c(NC(=O)c3ccco3)sc3c2CCC(C(C)(C)C)C3)cc1 (stereo unspecified) | i | · | · | ? | · | ·
CCOc1cc(CNc2ccc(CNc3ncn[nH]3)cc2)ccc1OCc1ccccc1 | 23µM* | -1 | -5 | 18µM* | -44% | 21%
Oc1ccccc1C1SC(c2ccccc2O)SC(c2ccccc2O)S1 (stereo unspecified) | ? | 13 | -4 | i | ? | 6.5µM*

Screens as filed in PubChem BioAssay.
